Holding throughout (format): functional
Test [1] addresses Solute carrier family 2, facilitated glucose transporter member 1 (Homo sapiens) (UniProt P11166). Kind of test: ST_JUDE_LEISH: Cytotoxicity at 2uM final concentration against transgenic Leishmania Mexicana promastigotes LmGLUT1 that are glucose transport deficient and complemented with the human glucose transporter GLUT1. Activity is measured by DNA content using SYBR green in vitro.

In test [2] the target is Hexose transporter 1 (Plasmodium falciparum) (UniProt O97467). Briefly: ST_JUDE_LEISH: Cytotoxicity at 2uM final concentration against transgenic Leishmania Mexicana promastigotes LmPfHT that are glucose transport deficient and complemented with the Plasmodium falciparum hexose transporter. Activity is measured by DNA content using SYBR green in vitro.
Test [3] addresses Glucose transporter (Leishmania mexicana) (UniProt O61059). Briefly: ST_JUDE_LEISH: Cytotoxicity at 2uM final concentration against transgenic Leishmania Mexicana promastigotes LmGT2 that are glucose transport deficient and complemented with the L. Mexicana glucose transporter 2. Activity is measured by DNA content using SYBR green in vitro.

34 compounds from ChEMBL document CHEMBL3433997, “St. Jude Leishmania screening dataset” (2016) can be followed below.

Solute carrier family 2, facilitated glucose transporter member 1 (Homo sapiens), sequence (P11166 whole entry): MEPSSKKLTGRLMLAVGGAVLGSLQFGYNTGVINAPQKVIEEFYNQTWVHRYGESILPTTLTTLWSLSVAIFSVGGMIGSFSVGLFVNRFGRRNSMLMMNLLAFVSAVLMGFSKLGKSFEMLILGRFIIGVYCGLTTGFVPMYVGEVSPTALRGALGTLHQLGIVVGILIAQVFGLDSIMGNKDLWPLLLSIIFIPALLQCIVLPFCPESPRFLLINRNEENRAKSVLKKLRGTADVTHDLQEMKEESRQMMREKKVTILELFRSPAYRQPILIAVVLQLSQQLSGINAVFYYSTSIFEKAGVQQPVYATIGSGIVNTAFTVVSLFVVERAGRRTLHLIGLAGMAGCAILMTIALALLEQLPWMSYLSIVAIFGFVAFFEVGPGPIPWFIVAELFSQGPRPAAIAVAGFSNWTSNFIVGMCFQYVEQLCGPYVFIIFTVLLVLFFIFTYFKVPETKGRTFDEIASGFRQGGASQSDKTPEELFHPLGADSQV

The inhibition is the drop in the measured response relative to a control, in per cent. Regarding `Cc1c(CC(=O)NCCC2CCN(CCCCCNC(=O)/C=C/c3ccc(Cl)c(Cl)c3)CC2)sc2ccc(Cl)cc12`, the inhibition in test [1] was determined as 4.42%; in test [2], 5.42%; in test [3], 6.13%.

`CCCC(C)Nc1nc(C)cc(N[C@@H](Cc2ccccc2)C(=O)NCc2ccc(C)cc2)n1` (some centres not stated): the results for the inhibition in test [1], in test [2] and in test [3] were 9.97%, 9.09% and 4.86%, respectively.

With `COc1ccccc1C1CCN(C2CCC(NC(=O)c3cc4cc(C(C)C)ccc4[nH]3)CC2)CC1` (configuration not stated), the inhibition is -0.19% in test [1], 0.03% in test [2] and 9.55% in test [3].

Consider `COc1cccc2cc(C(=O)N[C@@H](CC(C)C)C(=O)N[C@H](/C=N/N(C)C(=O)OC(C)(C)C)CC(=O)OC(C)(C)C)oc12`, for which the results for the inhibition in test [1], in test [2] and in test [3] were 2.84%, 3.79% and 3.79%, respectively.

With `O=C1CSc2ccc(CNC3CCN(CCc4c(F)cnc5ccc(F)cc45)CC3)nc2N1`, the inhibition in test [1] is -2.82%; in test [2], 0.21%; in test [3], -1.74%.

As to `COc1cc(-c2ccccc2)ccc1C(=O)Nc1ccc2c(c1)N(C)CCC2`, the results for the inhibition in test [1], in test [2] and in test [3] were 4.93%, 2.53% and 3.05%, respectively.

On to `COc1ccc2ncc(F)c(CCN3C4CCC3CC(NCc3ccc5c(c3)OCCO5)C4)c2n1` (configuration not stated), for which the figures for the inhibition in test [1], in test [2] and in test [3] were 59.9%, 71.9% and 79.2%, respectively.

In the case of `O=C(Cn1c(CCc2cccc(F)c2F)cc(=O)c2ccccc21)N(Cc1ccc(-c2ccc(C(F)(F)F)cc2)cc1)C1CCN(CCO)CC1`, the inhibition in test [1] was found to be 4.1%; in test [2], 3.74%; in test [3], 4.47%.

Regarding `Cn1nc(-c2ccc(NC(=O)Nc3cc(C(F)(F)F)ccc3F)c(F)c2)c2cnc(NCCCN3CCOCC3)nc21`, the inhibition turned out to be 6.47% in test [1], 6.96% in test [2] and 7.47% in test [3].

Take `CCOc1ccc(C(Cc2ccccc2)NC(=O)c2cccnc2)cc1OCC` (configuration not stated): the inhibition in test [1] is 0.79%; in test [2], -2.62%; in test [3], -0.89%.

Turning to `COc1cc2nc(N3CCC(CNC(=O)/C=C/c4ccccc4F)CC3)nc(N)c2cc1OC`, the inhibition in test [1] came out at 8.22%; in test [2], 7.84%; in test [3], 4.27%.

For `O=C(/C=C/c1cccc(C(F)(F)F)c1)NCCCCCN1CCC(c2c[nH]c3ccccc23)CC1`, the inhibition in test [1] is 4.06%; in test [2] it was 3.58%; in test [3], 1.4%.

Regarding `CN(C)CCCSc1ccccc1NC(=O)C=Cc1ccccc1`, the inhibition amounted to 5.73% in test [1], 7.21% in test [2] and 6.85% in test [3].

Turning to `COc1ccc(NC(=O)C2CCN(CCCCCNC(=O)/C=C/c3ccc(Cl)c(Cl)c3)CC2)cc1`, the figures for the inhibition in test [1], in test [2] and in test [3] were 2.19%, 2.22% and 2.85%, respectively.

Take `Cc1ccc2cc(NC(=O)c3cccc(C(=O)Nc4ccc5nc(C)ccc5c4)n3)ccc2n1`: the inhibition amounted to 15.1% in test [1], 12.2% in test [2] and 11.6% in test [3].

Regarding `Cc1ncsc1CCN1C(=O)CC2(C1=O)C(=O)N(Cc1ccccc1)c1ccc(Cl)cc12` (configuration not stated), the inhibition in test [1] was 1.9%; in test [2], 2.58%; in test [3], -1.17%.

Turning to `COc1cc2nc(NCCn3cccn3)nc(NCCc3ccccc3)c2cc1OC`, the inhibition in test [1] is 7.22%; in test [2], 3.02%; in test [3], 6.96%.

Turning to `OC[C@H]1CCCN1CC#Cc1cc2c(Nc3ccc(OCc4cccc(F)c4)c(Cl)c3)ncnc2s1`, the inhibition was 3.54% in test [1], 3.56% in test [2] and 2.65% in test [3].

Consider `O=C(Nc1cccc(Cl)c1N1CCOCC1)C(Cl)(Cl)Cl`, for which the inhibition in test [1] was 1.32%; in test [2], 0.42%; in test [3], 1.03%.

Regarding `CCc1cc2c3c(N)nc(N)nc3ccc2n1C(C)CC` (configuration not stated), the inhibition is 85.2% in test [1], 86.6% in test [2] and 80.3% in test [3].

Consider `COc1c(CNCCCCCCNCc2cc(Cl)c3ccccc3c2OC)cc(Cl)c2ccccc12`, for which the inhibition in test [1] is 1.94%; in test [2] it was 7.04%; in test [3], -0.2%.

On to `O=C(O)c1cc(C(F)(F)F)co1`, for which the values for the inhibition in test [1], in test [2] and in test [3] were -2.13%, -1.54% and -0.54%, respectively.

On to `N=c1c2nc(-c3c(F)cccc3Cl)[nH]c(=O)c2[nH]c(=O)n1-c1ccccc1`, for which the inhibition in test [1] came out at 2.91%; in test [2] it was 11.5%; in test [3] it was 3.34%.

`Cc1cccc2nc(-c3ccc(-c4ccc(CN5CCN(CC6CCCN(C)C6)CC5)cc4)cc3)[nH]c12` (configuration not stated): the figures for the inhibition in test [1], in test [2] and in test [3] were 8.82%, 10.8% and 6.25%, respectively.

As for `Cc1cccc2nc(-c3cccc(-c4ccc(C(=O)N5CCCCC5C(C)O)cc4)c3)[nH]c12` (configuration not stated), the inhibition in test [1] was found to be 4.05%; in test [2], 4.66%; in test [3] it was 5.64%.

On to `Cc1ccc(-c2nnc(Nc3ccc(C(=O)N4CCCCC4)cc3)c3ccccc23)cc1S(=O)(=O)NCC1CCCO1` (configuration not stated), for which the inhibition was determined as 4.15% in test [1], 21.1% in test [2] and 3.22% in test [3].

With `O=C(Nc1ccc(-c2cccc(-c3nc4cc(F)ccc4[nH]3)c2)cc1)Nc1ccc(Cl)c(Cl)c1`, the inhibition in test [1] is 3.29%; in test [2], 1.92%; in test [3] it was 3.36%.

`CC(CCCCOCCc1ccccc1)NCC(O)c1cc(Cl)c(N)c(Cl)c1` (configuration not stated): the inhibition in test [1] came out at 2.66%; in test [2], 0.7%; in test [3] it was 2.18%.

Consider `CC(CN1CCN(C)CC1)C(=O)Nc1cccc(-c2cccc(-c3nc4ccccc4[nH]3)c2)c1` (configuration not stated), for which the inhibition in test [1] was 4.45%; in test [2] it was 4.44%; in test [3], 2.44%.

With `Fc1ccc(CNc2ncc(-c3ccsc3)c(-c3nccs3)n2)cc1`, the inhibition in test [1] amounted to 0.01%; in test [2], 4.04%; in test [3], 0.95%.

`CC(C)N1CCC(N(Cc2ccc(-c3ccc(C(F)(F)F)cc3)cc2)C(=O)Cn2c(CCc3cccc(F)c3F)cc(=O)c3c2CCC3)CC1`: the inhibition in test [1] turned out to be 3.12%; in test [2] it was 4.34%; in test [3], 5.2%.

With `COc1ccc2nccc(N3CCN(CCNCc4ccc5c(n4)NC(=O)CO5)CC3)c2c1`, the inhibition in test [1] is 8.8%; in test [2] it was 8.24%; in test [3], 8.99%.

Consider `COc1ccc(C(=O)N2CCC3(CC2)C(=O)N(CC(=O)NC2CCCCC2)CN3c2ccccc2)c(OC)c1`, for which the inhibition amounted to 3.74% in test [1], 3.6% in test [2] and 4.38% in test [3].

Take `CC(C)(C)C(=O)Oc1ccc(CC2NCCc3cc(OC(=O)C(C)(C)C)c(OC(=O)C(C)(C)C)cc32)cc1OC(=O)C(C)(C)C` (configuration not stated): the inhibition amounted to 8.66% in test [1], 9.32% in test [2] and 7.65% in test [3].
